MITF act: activators of MITF-driven TRPM1 promoter reporter, primary screen, cell-based, SK-MEL-5, luciferase, single point; AID 588334, 2011; activation, % at 12.5 µM; 300,000 tested, 0.75% active; SK-MEL-5 TRPM1-promoter luciferase, 24 h; % of positive control, neutral wells = 0;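 active = mean activation of at least 80% with every replicate also reaching 80%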
esBAF inh: Bmi1 luciferase reporter increase in mESCs, primary screen, esBAF inhibitor project, mouse ES cells, Bmi1 luciferase knock-in, single point. 24 h; 100% = twice the neutral-well signal. reporter increase, % at 12.5 µM. 350,000 tested, 2% active. AID 602393, 2012; in the data active = activation above about 40%;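 note: a rise in the Bmi1 reporter signal indicates esBAF inhibition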
Statin myotox sup: suppressors of statin myotoxicity in C2C12 myotubes, primary screen, cell-based, single point, plate reader; AID 602340, 2012; rescue of ATP level, % at 7.49 µM; 330,000 tested, 0.78% active; C2C12 myotubes + simvastatin, ATP luminescence, 48 h; scaled: DMSO 0, geranylgeraniol control 100;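 active = mean ATP rescue above about 67%, or every replicate alone reaching that limit, limit read from the data, passing the limit was not always enough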;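 note: myotubes were challenged with 10 µM simvastatin during compound exposure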
GAA850 FXN act: FXN promoter activators, primary screen, cell-based, luciferase luminescence, HEK293 lucGAA850. HEK293 lucGAA850 FXN promoter luciferase reporter, 24 h; percent of 10 µM SAHA response. activation, % at 6 µM. 360,000 tested, 0.56% active. AID 540364, 2011;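 active = activation above the average of all compounds screened plus 3 SD, cutoff fixed separately per campaign, cut at about 7.5% in these data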
Wnt act: Wnt/beta-catenin pathway activators, primary screen, cell-based, plate reader, single point | Wnt/beta-catenin reporter cell assay, activator | activation, % at 9.35 µM | 300,000 tested, 1.2% active | AID 743398, 2014; in the data active = activation above about 30%, passing the limit was not always enough
Each line names hits and unclear results; the compound was inactive in the other large screens. Only some compounds are listed: those with a hit (about 3.3% of all), similar ones and a draw of the others.

O=C(c1ccc(F)cc1F)N1CCCC(c2nc(-c3cccs3)no2)C1 (configuration not stated)	none
CCC(Oc1ccccc1)C(=O)N(CC)CC(=O)NCc1ccc(F)cc1 (configuration not stated)	none (no result: esBAF inh, Statin myotox sup)
COc1ccc(OCCSc2nc(N)cc(N)n2)cc1	MITF act 95.1, esBAF inh 67.1
COc1cc(/C=C/C(=O)N2C(=O)c3cccc(N)c3C2=O)cc(OC)c1OC	Wnt act 135
CC(C)N1C(=O)CC(Nc2ccc(N3CCOCC3)cc2)C1=O (configuration not stated)	none (no result: MITF act)
C/C(=N/NC(=O)c1ccc(Br)o1)c1cccs1	none (no result: esBAF inh, Statin myotox sup)
O=C(C[C@@H]1CC[C@@H]2NC[C@@H](O)COC[C@H]2O1)NCCN1CCCC1	none (no result: MITF act, GAA850 FXN act, Wnt act)
CCCNC(=O)[C@@H]1[C@@H](CO)[C@@H]2Cn3c(ccc(C4=CCCC4)c3=O)[C@@H]2N1C(=O)c1cnccn1	none (no result: MITF act, GAA850 FXN act, Wnt act)
NC(=O)Cc1c[nH]c2cccc(O)c12	Wnt act 36.2 (no result: MITF act)
CCOc1cccc(OCCCCN2CCOCC2)c1	none
C[C@H](CO)N1C[C@H](C)[C@H](CN(C)C(=O)Nc2ccccc2)Oc2cc(C#C[C@@H](C)O)ccc2S1(=O)=O	none (no result: MITF act, GAA850 FXN act, Wnt act)
C[C@H]1CN([C@@H](C)CO)C(=O)c2cc(/C=C/c3ccccc3)cnc2O[C@@H]1CN(C)S(=O)(=O)c1ccccc1	none (no result: MITF act, GAA850 FXN act, Wnt act)
O=C1c2ccccc2NC(c2ccccc2)N1Cc1ccco1 (configuration not stated)	esBAF inh 62.5 (no result: Wnt act)
O=C(Nc1ccc(Cl)c([N+](=O)[O-])c1)c1ccc2c(c1)OCCO2	MITF act 95, esBAF inh 86
O=C(Nc1cccc2ccccc12)OCc1ccccc1	esBAF inh 61
CCOc1cc(CNCCSc2nnnn2C)cc(Br)c1OCc1ccccc1F	none (no result: Wnt act)
O=C(Cn1c(=O)n(Cc2ccco2)c(=O)c2ccccc21)Nc1cccc(Cl)c1	none
Cc1noc(C)c1NC(=O)N(C)C[C@H]1OCCCC[C@@H](C)Oc2ccc(NC(=O)c3ccccc3)cc2C(=O)N([C@@H](C)CO)C[C@H]1C	none (no result: MITF act, Statin myotox sup, GAA850 FXN act, Wnt act)
CCc1ccc(C(=O)Nc2cc(C)on2)o1	esBAF inh 51
Cc1ccc(NC(=O)Nc2ccc3c(c2)N(C)C(=O)CS3)nc1	MITF act inconclusive, esBAF inh inconclusive
COCCNC(=O)C[C@H]1CC[C@@H]2[C@@H](COc3ccc(NC(=O)c4cnccn4)cc3C(=O)N2C)O1	none (no result: MITF act, GAA850 FXN act, Wnt act)
O=C(Nc1ccc(O)cc1)c1ccc(NC(=O)c2cccs2)cc1	none
CC(=NNC(=S)N1CCCCC1)c1cccc(C)n1	none (no result: esBAF inh, Statin myotox sup)
COC(=O)C[C@H]1CC[C@H]2[C@H](COc3ccc(NC(=O)c4ccc(F)cc4)cc3C(=O)N2C)O1	none (no result: MITF act, GAA850 FXN act, Wnt act)
CCCc1cc2c(=O)c(-c3ccccn3)coc2cc1OC	MITF act 116, esBAF inh 100, Wnt act 53
COc1cc(C)ccc1OCc1cc(C(=O)N(Cc2nccn2C)C(C)C)no1	esBAF inh 94.4
CCCOc1ccc(-c2c(=O)n(OCC(=O)OCC)c3ccccc3[n+]2[O-])cc1	esBAF inh 70 (no result: MITF act)
Cc1ccccc1NC(=O)c1cc2ccccc2o1	esBAF inh 47
CC(C)C(=O)Nc1cccc(NC(=O)c2cc3ccccc3o2)c1	esBAF inh 72.1 (no result: MITF act)
COc1ccc(S(=O)(=O)N[C@H]2CC[C@@H](CCn3cc(-c4ccccc4F)nn3)O[C@H]2CO)cc1	none (no result: MITF act, GAA850 FXN act, Wnt act)
COC(=O)C[C@H]1CC[C@@H]2[C@@H](COc3ccc(NC(=O)c4cccc(F)c4)cc3C(=O)N2C)O1	none (no result: MITF act, GAA850 FXN act, Wnt act)
C=CCOC(=O)/C(=C\c1cccc2ccccc12)NC(=O)c1ccccc1	esBAF inh 56 (no result: Wnt act)
Cc1ccnc(NC(=O)CNC(=O)c2sc3ccccc3c2Cl)c1	MITF act 85.1, esBAF inh 52.1
C[C@H]1CN([C@@H](C)CO)C(=O)c2c(c3ccccc3n2C)-c2ccccc2CO[C@H]1CN(C)C(=O)Nc1ccc2c(c1)OCO2	esBAF inh 60 (no result: MITF act, GAA850 FXN act, Wnt act)
COc1ccc(S(=O)(=O)N(C)C[C@H]2OCCCC[C@H](C)Oc3ccc(NC(=O)NC4CCCCC4)cc3C(=O)N([C@H](C)CO)C[C@H]2C)cc1	none (no result: MITF act, Statin myotox sup, GAA850 FXN act, Wnt act)
COc1ccc(OCCn2c(=O)sc3ccccc32)cc1	none (no result: esBAF inh, Statin myotox sup)
C#CCn1c(=NC(=O)CN2C(=O)CCC2=O)sc2cccc(OC)c21	none
c1ccc(-c2n[nH]c(-c3ccccn3)n2)cc1	none (no result: Wnt act)
COc1ccc(-c2csc(C(O)c3cccc(OC)c3)n2)cc1 (configuration not stated)	none (no result: MITF act)
O=C(C[C@@H]1C[C@@H]2c3cc(NS(=O)(=O)c4ccc(F)cc4)ccc3O[C@@H]2[C@H](CO)O1)NCC(F)(F)F	none (no result: MITF act, GAA850 FXN act, Wnt act)
COCOCCn1cc(CN2CCS(=O)(=O)N(Cc3ccc(-c4ccc(Cl)nc4)cc3)C(CC(C)C)C2=O)nn1 (configuration not stated)	esBAF inh 45.3 (no result: MITF act)
Cc1ccc(Nc2nc(-c3cccnc3)cs2)cc1C	Wnt act inconclusive
Cc1cc(NCc2ccccc2)n2ncc(-c3ccccc3)c2n1	MITF act 104
Cc1ccc(Nc2cc(C)nc(-c3ccccc3)n2)cc1	MITF act 122, esBAF inh inconclusive, Wnt act inconclusive
COc1ccc2oc(C(=O)Nc3nnc(C)s3)c(C)c2c1	Wnt act 34
CCOc1ccc(-c2c(=O)n(O)c3ccccc3[n+]2[O-])cc1	esBAF inh inconclusive, Wnt act 56
O=C(/C=C/c1ccc(F)cc1)c1ccccc1Br	GAA850 FXN act 9.3 (no result: esBAF inh, Statin myotox sup)
COc1ccc(C2CC(=O)Oc3c(C(CCN4CCCCC4)c4ccc(N(C)C)cc4)c(OC)cc(OC)c32)cc1 (configuration not stated)	Statin myotox sup 121.2
CN(CC(=O)N1CCCCCC1)S(=O)(=O)c1ccc(F)cc1	esBAF inh 54
CC(C)NC(=O)N(C)C[C@H]1Oc2ncc(-c3ccc(C(=O)N(C)C)cc3)cc2C(=O)N([C@@H](C)CO)C[C@H]1C	none (no result: MITF act, GAA850 FXN act, Wnt act)
Cc1ccc(S(=O)(=O)N(C(=O)c2ccncc2)c2ccc(OC(=O)c3ccncc3)cc2)c(C)c1	none (no result: esBAF inh, Statin myotox sup)
CCN(CCCNC(=O)C1CCCN(S(=O)(=O)CC)C1)c1cccc(C)c1 (configuration not stated)	none (no result: Wnt act)
CCOc1ccc(NC(=O)Cn2ncc3ccccc32)cc1	esBAF inh 51
COc1cc(C(=S)N2CCCCC2)ccc1OCC(=O)N1CCCC1	none (no result: MITF act)
COc1cccc(CNc2ccc(F)c(Cl)c2)c1O	MITF act 88 (no result: Wnt act)
COc1ccc(-c2noc(-c3ccco3)n2)cc1OC	MITF act inconclusive, Wnt act 50 (no result: esBAF inh, Statin myotox sup)
Cc1cccc(/C(N)=N/OC(=O)c2cccs2)c1	Wnt act 58.1
CN(C)CCCNC(=O)C[C@@H]1CC[C@H](NS(=O)(=O)c2ccccc2)[C@@H](CO)O1	none (no result: MITF act, GAA850 FXN act, Wnt act)
COc1cccc(-c2ccc3n(c2=O)C[C@H]2[C@H](CO)[C@@H](C(=O)N(C)C)[C@@H]3N2Cc2cncnc2)c1	none (no result: MITF act, GAA850 FXN act, Wnt act)
CCCCC(=O)NC(=S)NNC(=O)CC#N	none (no result: Wnt act)
